# Measured values taken from PubChem BioAssay AID686971 (National Center for Advancing Translational Sciences (NCATS), 2013).
# Hit rate of the full screen: of about 360,000 compounds, about 7,500 (2.1%) were called active. Not shown: some 8% with an inconclusive outcome. This excerpt belongs to a sample that is enriched for actives. Values without a mark were called inactive. Calls come from the whole dose curve; as a rule, active = well fitted cell-killing curve with a large enough effect; inconclusive = small, poorly fitted or top-dose-only effect, or effect the other way, or another doubt; inactive = no such curve, though single readings can be large or run the other way.
# Test: qHTS for induction of synthetic lethality in tumor cells producing 2HG: qHTS for the HT-1080-IDH1KD cell line;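 for activity, negative = toxicity: 0% = DMSO wells and -100% = cell-free medium wells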
# Settings: HT-1080 IDH1 knockdown viability, ATP luminescence, 48 h; series mostly up to 46.1 µM; activity, negative = toxicity: at the top concentration
# Procedure, shortened: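 % activity derives from luminescence (CellTiter-Glo), normalised to DMSO and no-cell wells. HT-1080-IDH1KD cells, 750/well, had 48 h compound exposure at 37 °C.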
# Potency is the fitted concentration of half-maximal effect.
SMILES,Potency,"activity, negative = toxicity [%]"
COc1ccccc1NC(=O)C1CCCN1S(=O)(=O)c1ccc(Cl)cc1 (stereo not drawn),–,-1.61
CC1(C(=O)NS(=O)(=O)c2ccccc2)CCN1C(=O)Cc1ccc(-c2ccccc2)cc1 (stereo not drawn),–,13
CC(=O)Nc1cc(-c2ccc(N3CCN(C)CC3)cc2)cn2c(-c3ccc(F)cc3)cnc12,23.1 µM (active),–
O=C(Oc1ccc(-c2nc(-c3ccccn3)no2)cc1)c1ccccc1,2.31 µM (active),–
CC1(C(=O)NS(=O)(=O)c2cccs2)CCN1C(=O)Cc1ccc(-c2ccccc2)cc1 (stereo not drawn),–,0.115
CCCNC(=O)C1(C)CCN(C(=O)c2ccc(F)cc2Cl)C1 (stereo not drawn),–,21.7
COc1cccc(-c2cc3nc(NCc4ccccc4OC)n(C)c(=O)c3s2)c1,–,-4.35
CN(C)C(=O)COC(=O)c1cccc(S(=O)(=O)N2CC3(C)CC2CC(C)(C)C3)c1 (stereo not drawn),–,-3.59
COc1cc(NC(=O)c2[nH]cnc2C(N)=O)cc(C(=O)Nc2cccc(C(F)(F)F)c2)c1,20.6 µM (active),–
C=C1C=C(C)n2ncc(C(=O)Nc3ccccc3O)c2N1,–,-3.89
O=C(NC(Nc1nc2ccc([N+](=O)[O-])cc2s1)(C(F)(F)F)C(F)(F)F)c1ccccc1,5.17 µM (active),–
OC(COc1ccc(Br)cc1)CN1CCCC1 (stereo not drawn),–,10.1
Cn1cc([N+](=O)[O-])c(C(=O)Nc2ccc3c(c2)OCCO3)n1,11.2 µM (active),–
NS(=O)(=O)c1ccc(CCNS(=O)(=O)c2cccc3cccnc23)cc1,–,7.47
O=C1NC[C@H](CCCCN2C[C@H](Cc3ccc(O)cc3)N(CC3CCCCC3)C(=O)C2=O)N(CCc2ccccc2)C1=O,–,8.08
CCc1noc(C)c1C(=O)NNC(=O)c1ccc(F)cc1,–,-1.3
COc1cccc(OCc2cc(C(=O)N3CCN(C(=O)c4ccco4)CC3)no2)c1,–,-1.71
COc1ccc(-c2cc3c(c4c2ccn4C)C2CCC3C2)cn1 (stereo not drawn),–,-0.197
CCCOc1ccccc1-c1nc(SCCC(=O)O)n[nH]1,–,-22.7
Clc1ccc(-c2cc(-c3ccccn3)on2)c(Cl)c1,–,-24.4
Cc1ccnc(SC2CC(=O)N(c3ccccc3)C2=O)n1 (stereo not drawn),–,-0.931
Cc1nnc(NC(=O)CCCOc2ccccc2)s1,–,6.19
CC(C)OC(=O)CC(=O)CC(O)c1cccc([N+](=O)[O-])c1 (stereo not drawn),–,-12.4
COc1ccc(Nc2cc(C)nc(-n3nc(C)cc3C)n2)cc1,0.794 µM (active),–

SMILES,Potency,"activity, negative = toxicity [%]"
Cc1ccccc1NC(=O)CSc1nc2ccc(Nc3nc(N4CCOCC4)nc(N4CCOCC4)n3)cc2s1,–,-4.33
CC(=O)N/N=C(\C)c1ccc(Br)cc1Br,–,0.294
COc1cc(/C=C2\Oc3ccc(C#Cc4ccc(O)cc4)cc3C2=O)cc(OC)c1,–,-24.1
CCCCCCn1c(SCC(=O)c2ccccc2)nc2c1c(=O)[nH]c(=O)n2C,–,3.03
CC(=NNC(N)=O)C1CC2CCC1CC2 (stereo not drawn),–,1.1
CCN(CC)C(=O)C1=C(C)N(Cc2ccc(OC)cc2)C(=O)C(CC(=O)NCc2ccco2)C1 (stereo not drawn),–,-4.38
CN(C)CCNC(=O)c1ccc(Cl)c2cc3ccccc3nc12,10.3 µM (active),–
CCC(=C/c1sc2ccc3ccccc3c2[n+]1C)/C=C1\Sc2ccc3ccccc3c2N1C,5.17 µM (active),–
Cc1nc(N2CCOCC2)sc1C(=O)NN,–,-18.6
O=C(N=C1SC2CS(=O)(=O)CC2N1Cc1ccccc1)c1ccccc1 (stereo not drawn),–,-1.6
COc1ccc(S(=O)(=O)N2CCC(C(=O)NCCC(=O)Nc3ccccc3OC)CC2)cc1,–,1.9
C[C@@H]1CN([C@@H](C)CO)C(=O)CCCn2nncc2CO[C@@H]1CN(C)S(=O)(=O)c1ccc(-c2ccccc2)cc1,–,-1.95
Cc1cc2oc(=O)cc(CN(C)Cc3ccccc3)c2cc1Cl,–,2.28
Cc1c(C(=O)NCc2ccc(C#N)cc2)sc(=O)n1Cc1ccc(C(=O)N(C)C)cc1,–,-10.5
Cc1ccc(OCC(=O)Nc2ccc(N3CCN(C(=O)c4ccco4)CC3)cc2)c(C)c1,–,-11.4
COc1ccc(CNc2nc(NCc3ccc(OC)cc3)c3ncn(C4CCCC4)c3n2)cc1,4.61 µM (active),–
Cc1oc2c(F)c(F)c(F)c(F)c2c1S(=O)(=O)Nc1cccc(C(F)(F)F)c1,18.4 µM (active),–
CCc1ccc(OC2(C)CCN(CCOc3ccc(C)cc3)C2)cc1 (stereo not drawn),–,0
COCOc1cccc(CN2CCC(C)(Oc3ccc(SC)cc3)C2)c1 (stereo not drawn),–,-8.36
COCCCN1C(=O)C(CC(=O)NCc2cccs2)CC(C(=O)N2CCOCC2)=C1C (stereo not drawn),–,1.42
CC1(C(=O)NS(=O)(=O)C2CC2)CCCN(C(=O)CSc2ccccc2)C1 (stereo not drawn),–,7.52
NNC(=O)c1nnn(-c2nonc2N)c1CN1CCCC1,–,-3.44
COC(=O)c1ccc2nc(-c3cccc(Br)c3)c(Cc3ccccc3C(F)(F)F)n2c1,–,7.64
O=C(Nc1ccc(F)cc1)C(CCc1ccccc1)N1CCN(CC(=O)N2CCCC2)CC1 (stereo not drawn),–,-0.549
